Test results reported in PubChem BioAssay (NCATS).
“And” between values parts separate entries of the source, which are not always exact repeats. Identical values can stand only once. Results filed as inconclusive are left out. Some structures have more than one record in an assay (separate samples or runs), and their calls can disagree. The source made the active and inactive calls. Unless noted, no rule for the calls is given here.

Assay: qHTS Assay for Identifying Gametocytocidal Compounds (AID 743244; active = well fitted curve in the direction sought with a large enough effect; also: potency is read from the fitted curve at half-maximal effect;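 as to max response: % is scaled to controls: 0 for no effect and ±100 for the full control effect; actives lower the fluorescent signal which means gametocytes are killed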)
Details: P. falciparum 3D7 stage III-V gametocytes, alamarBlue, 72 h; max response: stronger effect = lower value
How it was run: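 3D7 gametocytes, stages III–V, 20,000/well; cpd 72 h, 37 °C/5% CO2; + alamarBlue 24 h; fluor. Ex 525/Em 598.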
For `C[C@]12CC[C@@H]3c4ccc(OC(=O)N(CCCl)CCCl)cc4CC[C@H]3[C@@H]1CC[C@@H]2OP(=O)(O)O`, the max response was 0.678% (inactive) and -5.22% (inactive). For `COP(=S)(OC)Oc1ccc(S(=O)(=O)N(C)C)cc1`, the max response was 17.5% (inactive). For `CN(C)CCc1c[nH]c2cccc(OP(=O)(O)O)c12`, the max response was 13% (inactive). With `COc1cccc([C@@]2(O)CCCC[C@@H]2CN(C)C)c1` the max response was 5.95% (inactive). With `CCOC(=O)C1=C(COCCN)NC(C)=C(C(=O)OC)C1c1ccccc1Cl` (stereo not drawn) the Potency was 20 µM (active) and the max response was -0.484% (inactive).

Assay: qHTS profiling of the MIPE4 collection as inhibitors of Plasmodium falciparum (3D7) proliferation (AID 743344);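 also: scaled between DMSO vehicle wells and 0.29 µM artemisinin as full inhibition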
Details: P. falciparum 3D7 in erythrocytes, SYBR Green DNA fluorescence, 72 h; at 28.5 µM (top of the series) unless noted
How it was run: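 Parasite DNA was quantified by SYBR Green I fluorescence (ex 485, em 535 nm) after overnight lysis in saponin/Triton buffer at room temperature. Cultures at 0.3% parasitemia and 2.5% hematocrit were first exposed to compound for 72 h at 37 C; signals were normalised to artemisinin (0.29 uM) and vehicle wells.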
Molecule `O=c1[nH]cnc2[nH]ncc12` has a parasite growth, % of DMSO control of 105%. Molecule `C[C@]12CCC(=O)C=C1CC[C@@H]1[C@H]3CC[C@](C)(O)[C@@]3(C)CC[C@@H]12` has a parasite growth, % of DMSO control of 70.7% [at 57.5 µM]. In the case of `CC[N+](CC)(CC)CCOc1cccc(OCC[N+](CC)(CC)CC)c1OCC[N+](CC)(CC)CC`, the parasite growth, % of DMSO control is reported as 86%. Work on `C[C@](O)(CS(=O)(=O)c1ccc(F)cc1)C(=O)Nc1ccc(C#N)c(C(F)(F)F)c1` yielded a parasite growth, % of DMSO control of 22%. Molecule `Nc1ccn(C[C@@H](CO)OCP(=O)(O)O)c(=O)n1` has a parasite growth, % of DMSO control of 94% [at 9.64 µM]. For `CN1C(=O)COc2c(C(=O)NC3CN4CCC3CC4)cc(Cl)cc21` (stereo not drawn), the parasite growth, % of DMSO control was 98.1%. Molecule `CC(=O)CC(c1ccccc1)c1c(O)c2ccccc2oc1=O` (stereo not drawn) has a parasite growth, % of DMSO control of 71.1%. `CCOC(=O)C1=C[C@@H](OC(CC)CC)[C@H](NC(C)=O)[C@@H](N)C1` showed a parasite growth, % of DMSO control of 91.3%. `C[C@]12CC[C@@H]3c4ccc(OC(=O)N(CCCl)CCCl)cc4CC[C@H]3[C@@H]1CC[C@@H]2OP(=O)(O)O` gave a parasite growth, % of DMSO control of 86.9%. `COCCCOc1ccnc(CS(=O)c2nc3ccccc3[nH]2)c1C` (stereo not drawn) showed a parasite growth, % of DMSO control of 78.8%. In the case of `CC(C)OC(=O)OCOP(=O)(CO[C@H](C)Cn1cnc2c(N)ncnc21)OCOC(=O)OC(C)C`, the parasite growth, % of DMSO control is reported as 292%. `C[C@]12CC[C@H]3[C@@H](CC[C@@]45O[C@H]4C(O)=C(C#N)C[C@]35C)[C@H]1CC[C@H]2O` gave a parasite growth, % of DMSO control of 70.4%.
